Compound activity (PubChem BioAssay)
Rows were chosen to be rich in hits. Some 19% of all compounds tested hit in one or more screens of this group.
DT40 TDP1 no CPT – qHTS for Inhibitors of human tyrosyl-DNA phosphodiesterase 1 (TDP1): qHTS in cells in absence of CPT | 420,000 tested, 15% active | DT40 Tdp1-/- hTDP1 cells, no CPT, ATP luminescence, 48 h | Potency, µM (titrated, usually from 46.2 µM), usual class: inhibitors; note: nearly all actives have a fitted effect of over 55% in size
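Growth kinetics read by CellTiter-Glo luminescence after ≥48 hr at 37 °C. Cells: DT40 Tdp1-/- stably carrying human TDP1, 400 per well, compound exposure in the absence of CPT (DMSO vehicle).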
ASM inhibitor – human S-ASM enzyme inhibition; P17405; placental ASM, HMU-PC fluorogenic substrate, 60 min; Potency, µM (doses to about 57.5 µM), hits mostly inhibitors; 340,000 tested, 0.006% active; AID 504937
Target sequence (P17405 47-631 limits assumed): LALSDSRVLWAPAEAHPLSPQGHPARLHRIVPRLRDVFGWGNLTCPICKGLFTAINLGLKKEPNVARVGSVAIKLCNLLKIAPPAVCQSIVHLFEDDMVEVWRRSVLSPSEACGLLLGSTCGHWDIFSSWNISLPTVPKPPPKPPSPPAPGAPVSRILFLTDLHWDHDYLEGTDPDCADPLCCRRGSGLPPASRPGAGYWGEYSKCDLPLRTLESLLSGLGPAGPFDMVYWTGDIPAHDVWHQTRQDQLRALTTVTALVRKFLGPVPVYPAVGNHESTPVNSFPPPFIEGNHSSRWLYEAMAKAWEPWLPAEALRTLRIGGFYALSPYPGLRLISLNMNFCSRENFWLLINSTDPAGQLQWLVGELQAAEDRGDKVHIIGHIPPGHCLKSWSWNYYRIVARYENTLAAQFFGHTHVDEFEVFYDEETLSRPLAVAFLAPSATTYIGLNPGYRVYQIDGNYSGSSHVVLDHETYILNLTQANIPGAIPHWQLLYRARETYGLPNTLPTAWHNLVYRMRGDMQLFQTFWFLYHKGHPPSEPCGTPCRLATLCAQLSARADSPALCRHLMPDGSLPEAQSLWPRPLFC
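Fluorogenic HMU-PC substrate (9 uM final) is turned over by placental ASM in 60 min at 37 C after a 10 min compound preincubation. Reaction ended by alkaline stop (pH 10), with fluorescence read at 386/447 nm.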
HepG2 tox-1 – HepG2 cytotoxicity, counter-screen for TGF-b inhibitors. HepG2 CAGA-GFP viability, ATP luminescence, 18 h. Potency, µM (highest dose often 46.1 µM), hits mostly cytotoxic. 410,000 tested, 0.76% active. AID 588856
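CellTiter-Glo luminescence gave cytotoxicity after 18 hours at 37 degrees C. The cells were HepG2 CAGA-GFP in 1% FBS DMEM, stimulated with 500 pg/mL TGF-beta after compound addition. %Activity was normalised to no-cell wells (complete cell-killing) and DMSO (no toxicity), and curves were fitted and classified.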
IL1B secr inh – inflammasome signaling inhibition, IL-1 beta readout; THP-1 LPS/ATP IL-1B secretion, AlphaLISA, 16 h; stronger effect = lower value; activity change, % at 57.5 µM; 360,000 tested, 4.7% active; in the data active = activity change below about -50%; inconclusive = mostly about -30% to -49%
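THP-1 cells pretreated 1 hr with compounds (up to 57.5 uM final), then stimulated with LPS (250 ng/mL final) plus ATP (1.25 mM final); secreted IL-1B measured by AlphaLISA after 16 hr, decreased signal indicating inhibition.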
DT40 TDP1 CPT – DT40-hTDP1 cell growth loss with CPT | Potency, µM (doses to about 46.2 µM), most hits filed as inhibitors | 420,000 tested, 12% active | chicken DT40 Tdp1-/-;hTDP1 cells + 20 nM CPT, ATP luminescence, 48 h | AID 686979; note: nearly all actives have a fitted effect of over 55% in size
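Chicken DT40 Tdp1-/- cells complemented with human TDP1, 400 cells/well, exposed to compounds plus 20 nM camptothecin for at least 48 h at 37 C; viability read as ATP content by CellTiter-Glo luminescence.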
TGFb inhibitor – blocks TGF-b signaling | HepG2 CAGA-GFP TGF-b/SMAD3 reporter, GFP fluorescence, 18 h; TGF-beta stimulated, 500 pg/mL final | Potency, µM (doses to about 46.1 µM), actives largely listed as inhibitors | 410,000 tested, 1.2% active | AID 588855; note: nearly all actives have a fitted effect of over 65% in size
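HEPG2 CAGA-GFP, 1000 cells/well; 2 h settle, 37 C; cpd via pin tool; TGF-b 500 pg/mL final; 18 h, 37 C; GFP imaging ex488/em500-530; %Activity normalised to -TGF-b and +DMSO controls; CRC fit, curve class.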
TGFb CAGA inh – TGF-b pathway inhibition, cherry-pick retest; Potency, µM (series often up to 46.1 µM), most hits filed as inhibitors; AID 720534; 1,600 tested, 63% active; shares compounds with TGFb inhibitor; HepG2 CAGA-GFP TGF-b reporter, GFP fluorescence, 18 h; cells stimulated with TGF-beta, 500 pg/mL; note: nearly all actives have a fitted effect of over 65% in size
HepG2 tox-2 – HepG2 cytotoxicity, TGF-b inhibitor counterscreen | shares compounds with TGFb inhibitor | HepG2 CAGA-GFP viability, ATP luminescence, 18 h; cells stimulated with TGF-beta, 500 pg/mL | Potency, µM (top dose mostly 46.1 µM), actives largely listed as inhibitors | 1,600 tested, 27% active | AID 720535; note: nearly all actives have a fitted effect of over 70% in size
TGFb CCL64 inh – TGF-b inhibition, CCL64 orthogonal assay; shares compounds with TGFb inhibitor; CCL64 CAGA-GFP reporter, TGF-b stimulated, GFP fluorescence, 18 h; Potency, µM (highest dose often 46.1 µM), hits mostly inhibitors; 1,600 tested, 41% active; note: nearly all actives have a fitted effect of over 65% in size
COP TGFb inh – validation of TGF-b inhibitors in HepG2 COP promoter reporter. shares compounds with TGFb inhibitor. HepG2 COP-GFP TGF-b reporter, GFP fluorescence, 18 h; cells stimulated by added recombinant TGF-beta. Potency, µM (titrated, usually from 46.1 µM), actives largely listed as inhibitors. 1,600 tested, 3% active; note: nearly all actives have a fitted effect of over 70% in size
Numbers stand for hits; i = inactive; ? = inconclusive; nt = not tested or not shown. Unless noted, calls come from the whole dose curve; as a rule, active = well fitted curve in the direction sought with a large enough effect; inconclusive = small, poorly fitted or top-dose-only effect, or another doubt; inactive = no such curve, though single readings can be large; an effect the other way counts as inactive or inconclusive.

SMILES	DT40 TDP1 no CPT	ASM inhibitor	HepG2 tox-1	IL1B secr inh	DT40 TDP1 CPT	TGFb inhibitor	TGFb CAGA inh	HepG2 tox-2	TGFb CCL64 inh	COP TGFb inh
NC(=O)CC(NC(=O)c1ccccc1)c1ccc(N2CCC(Cc3ccccc3)CC2)c([N+](=O)[O-])c1 (stereo not drawn)	5.17µM	i	i	i	7.31µM	6.31µM	23.1µM	?	?	i
CNC(=S)N1N=C(c2ccccc2)CC1c1ccc(OC)c(OC)c1 (stereo not drawn)	i	i	i	i	i	i	nt	nt	nt	nt
C=CCn1c(COc2ccccc2)nnc1SCC(=O)N/N=C/c1ccc(C)cc1	?	i	i	i	?	i	nt	nt	nt	nt
CCN(CC)C(=O)[C@H]1C[C@H](CC(=O)NC/C=C(\C)CCC=C(C)C)C(=O)N2CCc3c([nH]c4cc(-c5ccco5)ccc34)[C@]12C	?	?	i	-65.4	?	8.91µM	?	?	13µM	i
CC(=O)n1cc(Nc2ccc([N+](=O)[O-])cc2)c2ccccc21	?	i	i	i	?	i	nt	nt	nt	nt
CC(=O)Oc1ccccc1C(=O)C=Cc1cccc([N+](=O)[O-])c1	20.6µM	i	i	-100.6	10.3µM	7.08µM	10.3µM	?	5.8µM	?
OCCNc1ncnc2c1ncn2[C@H]1CN(C2CCCC2)C[C@@H](CO)O1	i	nt	i	i	i	i	nt	nt	nt	nt
O=C(c1ccccc1)c1ccsc1C(=O)c1ccccc1	?	nt	i	i	i	i	nt	nt	nt	nt
CN1CCN(C(=O)c2ccc3c(c2)N(Cc2ccc(F)cc2)C(=O)c2ccccc2S3(=O)=O)CC1	i	nt	i	nt	i	i	nt	nt	nt	nt
O=C(NCCCN1CCN(CCCNC(=O)c2cc([N+](=O)[O-])ccc2Cl)CC1)c1cc([N+](=O)[O-])ccc1Cl	i	i	i	i	i	i	nt	nt	nt	nt
Cn1ncc2c(=S)nc(Cl)[nH]c21	?	i	i	i	?	?	nt	nt	nt	nt
C/C(=N\OC(=O)c1ccc(Cl)cc1)c1sc(-c2ccccc2)nc1C	?	i	i	i	?	i	nt	nt	nt	nt
COc1ccc(OC)c(NC(=O)NNC(=O)CCCOc2ccc(Cl)cc2C)c1	?	i	i	-55	?	?	16µM	i	i	i
CN(Cc1cccc(Cl)c1Cl)C(=O)c1cccc(S(=O)(=O)N2CCN(Cc3ccccc3)CC2)c1	16.4µM	i	i	i	?	8.91µM	10.3µM	?	?	i
CCN(CC)C(=O)CSc1nnc2nnc3cc(Cl)ccc3n12	?	i	i	i	i	3.98µM	23.1µM	23.1µM	?	?
CCOC(=O)c1cnc2c(C)cccc2c1NCCCN1CCOCC1	?	i	i	?	i	i	nt	nt	nt	nt
